# Test results reported in the supplement of paper PMC8728848.
# The entries come from a sample that favours the strongest signals as a whole.
# Columns and labels:
# Assay in all cases: glycan array binding signal (z-score within array); higher = stronger binding
# Conditions in all cases: glycan notation: IUPAC condensed, linker removed
# Fuc(a1-2)Gal(b1-4)GlcNAc = biological target: Fuc(a1-2)Gal(b1-4)GlcNAc
# In short: (§1)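 Glycan array data were curated from 3228 arrays in the Consortium for Functional Glycomics database and kept only where the protein sequence was available. Glycan names were converted to IUPAC-condensed notation, and columns mapping to the same glycan were averaged. The binding signal is a within-array Z-score, averaged across arrays of the same protein sequence at different concentrations or buffers and across linkers. Negative Z-scores can be read as non-binding.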
# [1] = biological target: Fuc(a1-2)Gal(b1-4)GlcNAc(b1-3)Gal(b1-4)GlcNAc(b1-3)Gal(b1-4)GlcNAc
# In short: as §1
# [2] = biological target: Fuc(a1-2)Gal(b1-4)[Fuc(a1-3)]GlcNAc
# In short: as §1
# Fuc(a1-2)Gal6S(b1-4)Glc = biological target: Fuc(a1-2)Gal6S(b1-4)Glc
# In short: as §1
# [3] = biological target: Fuc(a1-2)Gal6S(b1-4)GlcNAc
# In short: as §1
# [4] = biological target: Fuc(a1-2)[Gal(a1-3)]Gal(b1-4)GlcNAc
# In short: as §1
# [5] = biological target: Fuc(a1-2)[GalNAc(a1-3)]Gal(b1-3)GlcNAc(b1-2)Man(a1-3)[Fuc(a1-2)[GalNAc(a1-3)]Gal(b1-3)GlcNAc(b1-2)Man(a1-6)]Man(b1-4)GlcNAc(b1-4)GlcNAc
# In short: as §1
# [6] = biological target: Fuc(a1-2)[GalNAc(a1-3)]Gal(b1-4)GlcNAc
# In short: as §1
# [7] = biological target: Fuc(a1-3)[Gal(b1-4)]GlcNAc(b1-2)Man(a1-6)[Gal(b1-4)GlcNAc(b1-2)Man(a1-3)]Man(b1-4)GlcNAc(b1-4)GlcNAc
# In short: as §1
# [8] = biological target: Gal(a1-3)Gal(b1-3)GlcNAc(b1-2)Man(a1-3)[Gal(a1-3)Gal(b1-3)GlcNAc(b1-2)Man(a1-6)]Man(b1-4)GlcNAc(b1-4)GlcNAc
# In short: as §1
# [9] = biological target: Gal(a1-4)Gal(b1-3)GlcNAc(b1-2)Man(a1-3)[Gal(a1-4)Gal(b1-3)GlcNAc(b1-2)Man(a1-6)]Man(b1-4)GlcNAc(b1-4)GlcNAc
# In short: as §1
# [10] = biological target: Gal(a1-4)Gal(b1-4)GlcNAc(b1-2)Man(a1-3)[Gal(a1-4)Gal(b1-4)GlcNAc(b1-2)Man(a1-6)]Man(b1-4)GlcNAc(b1-4)GlcNAc
# In short: as §1
# Gal(b1-3)Gal = biological target: Gal(b1-3)Gal
# In short: as §1
# Gal(b1-3)Gal(b1-4)GlcNAc = biological target: Gal(b1-3)Gal(b1-4)GlcNAc
# In short: as §1
# [11] = biological target: Gal(b1-3)GalNAc(a1-3)[Fuc(a1-2)]Gal(b1-4)GlcNAc
# In short: as §1
# [12] = biological target: Gal(b1-3)GlcNAc(b1-3)Gal(b1-4)GlcNAc(b1-6)[Gal(b1-3)GlcNAc(b1-3)]Gal(b1-4)Glc
# In short: as §1
# [13] = biological target: Gal(b1-4)GlcNAc(a1-6)Gal(b1-4)GlcNAc
# In short: as §1
# [14] = biological target: Gal(b1-4)GlcNAc(b1-2)Man(a1-3)[GlcNAc(b1-2)Man(a1-6)]Man(b1-4)GlcNAc(b1-4)GlcNAc
# In short: as §1
# [15] = biological target: Gal3S(b1-4)[Fuc(a1-3)]Glc
# In short: as §1
# [16] = biological target: GlcNAc(a1-4)Gal(b1-4)GlcNAc(b1-3)Gal(b1-4)Glc
# In short: as §1
# [17] = biological target: GlcNAc(b1-2)[GlcNAc(b1-4)]Man(a1-3)[GlcNAc(b1-2)Man(a1-6)]Man(b1-4)GlcNAc(b1-4)GlcNAc
# In short: as §1
# [18] = biological target: GlcNAc(b1-3)Gal(b1-4)GlcNAc
# In short: as §1
# [19] = biological target: GlcNAc(b1-3)[GlcNAc(b1-4)][GlcNAc(b1-6)]GlcNAc
# In short: as §1
# [20] = biological target: Man(a1-2)Man(a1-3)[Man(a1-2)Man(a1-6)]Man
# In short: as §1
# [21] = biological target: Man(a1-2)Man(a1-3)[Man(a1-2)Man(a1-6)]Man(a1-6)[Man(a1-2)Man(a1-2)Man(a1-3)]Man
# In short: as §1
# [22] = biological target: Neu5Ac(a2-3)Gal(b1-3)GlcNAc(b1-2)Man(a1-3)[Neu5Ac(a2-3)Gal(b1-3)GlcNAc(b1-2)Man(a1-6)]Man(b1-4)GlcNAc(b1-4)GlcNAc
# In short: as §1
# [23] = biological target: Neu5Ac(a2-3)Gal(b1-3)GlcNAc(b1-3)Gal(b1-3)GlcNAc
# In short: as §1
# [24] = biological target: Neu5Ac(a2-3)Gal(b1-3)GlcNAc(b1-3)Gal(b1-4)GlcNAc
# In short: as §1
# [25] = biological target: Neu5Ac(a2-3)Gal(b1-3)[Neu5Ac(a2-3)Gal(b1-4)]GlcNAc
# In short: as §1
# [26] = biological target: Neu5Ac(a2-3)Gal(b1-4)GlcNAc(b1-2)Man(a1-3)[GlcNAc(b1-2)Man(b1-4)GlcNAc(b1-2)Man(a1-6)]Man(b1-4)GlcNAc(b1-4)GlcNAc
# In short: as §1
# [27] = biological target: Neu5Ac(a2-3)Gal(b1-4)GlcNAc(b1-2)Man(a1-3)[Neu5Ac(a2-6)Gal(b1-4)GlcNAc(b1-2)Man(a1-6)]Man(b1-4)GlcNAc(b1-4)GlcNAc
# In short: as §1
# [28] = biological target: Neu5Ac(a2-3)Gal(b1-4)[Fuc(a1-3)]GlcNAc(b1-3)Gal(b1-4)[Fuc(a1-3)]GlcNAc(b1-3)Gal(b1-4)[Fuc(a1-3)]GlcNAc
# In short: as §1
# Neu5Ac(a2-6)Gal(b1-4)Glc = biological target: Neu5Ac(a2-6)Gal(b1-4)Glc
# In short: as §1
# [29] = biological target: Neu5Ac(a2-6)Gal(b1-4)GlcNAc(b1-3)Gal(b1-4)GlcNAc(b1-3)Gal(b1-4)GlcNAc
# In short: as §1
# [30] = biological target: Neu5Ac(a2-6)Gal(b1-4)GlcNAc(b1-3)GalNAc
# In short: as §1
# [31] = biological target: Neu5Ac(a2-6)GalNAc(b1-4)GlcNAc
# In short: as §1
# Fuc(a1-2)[Gal(a1-3)]Gal = biological target: Fuc(a1-2)[Gal(a1-3)]Gal
# In short: as §1
# Gal(a1-3)Gal(b1-4)GlcNAc = biological target: Gal(a1-3)Gal(b1-4)GlcNAc
# In short: as §1
# [32] = biological target: Gal(a1-3)[Gal(a1-4)]Gal(b1-4)GlcNAc
# In short: as §1
# [33] = biological target: Gal(b1-4)GlcNAc(b1-6)GalNAc
# In short: as §1
# Gal3S(b1-4)Glc = biological target: Gal3S(b1-4)Glc
# In short: as §1
# Gal4S(b1-4)GlcNAc = biological target: Gal4S(b1-4)GlcNAc
# In short: as §1
# Gal6S(b1-4)Glc = biological target: Gal6S(b1-4)Glc
# In short: as §1
# [34] = biological target: GlcNAc(b1-3)[GlcNAc(b1-6)]GlcNAc(b1-4)GlcNAc
# In short: as §1
# [35] = biological target: Man(a1-2)Man(a1-2)Man(a1-6)[Man(a1-3)]Man
# In short: as §1
# [36] = biological target: Neu5Ac(a2-3)Gal(b1-4)GlcNAc(b1-3)Gal(b1-4)GlcNAc(b1-3)Gal(b1-4)GlcNAc
# In short: as §1
# [37] = biological target: Neu5Ac(a2-3)Gal(b1-4)[Fuc(a1-3)]GlcNAc
# In short: as §1
binder,measurement,setting,value
"Mincle (Homo sapiens), Q9ULY5 (protein) MNSSKSSETQCTERGCFSSQMFLWTVAGIPILFLSACFITRCVVTFRIFQTCDEKKFQLPENFTELSCYNYGSGSVKNCCPLNWEYFQSSCYFFSTDTISWALSLKNCSAMGAHLVVINSQEEQEFLSYKKPKMREFFIGLSDQVVEGQWQWVDGTPLTKSLSFWDVGEPNNIATLEDCATMRDSSNPRQNWNDVTCFLNYFRICEMVGINPLNKGKSL",glycan array binding signal (z-score),Fuc(a1-2)Gal(b1-4)GlcNAc,-0.329
same,glycan array binding signal (z-score),[1],0.144
same,glycan array binding signal (z-score),[2],-0.37
same,glycan array binding signal (z-score),Fuc(a1-2)Gal6S(b1-4)Glc,-0.325
same,glycan array binding signal (z-score),[3],-0.106
same,glycan array binding signal (z-score),[4],-0.111
same,glycan array binding signal (z-score),[5],0.062
same,glycan array binding signal (z-score),[6],-0.289
same,glycan array binding signal (z-score),[7],5.4
same,glycan array binding signal (z-score),[8],4.69
same,glycan array binding signal (z-score),[9],0.054
same,glycan array binding signal (z-score),[10],3.26
same,glycan array binding signal (z-score),Gal(b1-3)Gal,-0.357
same,glycan array binding signal (z-score),Gal(b1-3)Gal(b1-4)GlcNAc,-0.566
same,glycan array binding signal (z-score),[11],-0.127
same,glycan array binding signal (z-score),[12],6.4
same,glycan array binding signal (z-score),[13],-0.484
same,glycan array binding signal (z-score),[14],0.969
same,glycan array binding signal (z-score),[15],-0.146
same,glycan array binding signal (z-score),[16],-0.295
same,glycan array binding signal (z-score),[17],-0.194
same,glycan array binding signal (z-score),[18],-0.245
same,glycan array binding signal (z-score),[19],-0.38
same,glycan array binding signal (z-score),[20],0.813
same,glycan array binding signal (z-score),[21],5
same,glycan array binding signal (z-score),[22],-0.71
same,glycan array binding signal (z-score),[23],-0.197
same,glycan array binding signal (z-score),[24],-0.575
same,glycan array binding signal (z-score),[25],-0.483
same,glycan array binding signal (z-score),[26],3.33
same,glycan array binding signal (z-score),[27],2.53
same,glycan array binding signal (z-score),[28],-0.324
same,glycan array binding signal (z-score),Neu5Ac(a2-6)Gal(b1-4)Glc,-0.181
same,glycan array binding signal (z-score),[29],-0.394
same,glycan array binding signal (z-score),[30],0.372
same,glycan array binding signal (z-score),[31],-0.184
"RegIIIalpha (Mus musculus), O09037 (protein) MLPHLVLNSISWMLLSCLLFVFQVQGEDFQKEVPSPRTSCPMGYKAYRSHCYALVMTPKSWFQADLVCQKRPSGHLVSILSGGEASFVSSLVNGRVDNYQDIWIGLHDPTMGQQPNGGGWEWSNSDVLNYLNWDGDPSSTVNRGHCGSLTASSGFLKWGDYYCDGTLPFVCKFKQ",glycan array binding signal (z-score),Fuc(a1-2)Gal(b1-4)GlcNAc,-0.094
same,glycan array binding signal (z-score),[1],0.048
same,glycan array binding signal (z-score),Fuc(a1-2)[Gal(a1-3)]Gal,-0.098
same,glycan array binding signal (z-score),Gal(a1-3)Gal(b1-4)GlcNAc,-0.089
same,glycan array binding signal (z-score),[32],0.002
same,glycan array binding signal (z-score),[33],-0.096
same,glycan array binding signal (z-score),Gal3S(b1-4)Glc,-0.096
same,glycan array binding signal (z-score),Gal4S(b1-4)GlcNAc,0.116
same,glycan array binding signal (z-score),Gal6S(b1-4)Glc,-0.072
same,glycan array binding signal (z-score),[34],-0.081
same,glycan array binding signal (z-score),[35],-0.092
same,glycan array binding signal (z-score),[36],0.002
same,glycan array binding signal (z-score),[37],-0.054
